# Experimental data: PubChem BioAssay (NCATS)
# Several values for one entry are separate records, joined by “and”; a condition that tells them apart may be missing. Equal values may be shown once. Results filed as inconclusive are left out. A call without a number means that no potency is given here. Some compounds were tested as several samples or in several runs, with calls that do not always agree. Activity calls are given as the source filed them. Unless noted, the call rests on the fitted dose curve; in most records, active means well fitted curve in the direction sought with a large enough effect; inconclusive means small, poorly fitted or top-dose-only effect, or another doubt; inactive means no such curve, though single readings can be large; an effect the other way counts as inactive or inconclusive.
# Experiments:
# [1] = molecular target: Protein phosphatase 1D (Homo sapiens) (UniProt O15297); test: RapidFire Mass Spectrometry qHTS Assay for Modulators of WT P53-Induced Phosphatase 1 (WIP1) (AID 1347424);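 further: amount of dephosphorylated VEPPL-S-QETFS peptide product formed by WIP1; series mostly up to about 63 µM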
# Protein phosphatase 1D (Homo sapiens), sequence (O15297 whole entry, looked up): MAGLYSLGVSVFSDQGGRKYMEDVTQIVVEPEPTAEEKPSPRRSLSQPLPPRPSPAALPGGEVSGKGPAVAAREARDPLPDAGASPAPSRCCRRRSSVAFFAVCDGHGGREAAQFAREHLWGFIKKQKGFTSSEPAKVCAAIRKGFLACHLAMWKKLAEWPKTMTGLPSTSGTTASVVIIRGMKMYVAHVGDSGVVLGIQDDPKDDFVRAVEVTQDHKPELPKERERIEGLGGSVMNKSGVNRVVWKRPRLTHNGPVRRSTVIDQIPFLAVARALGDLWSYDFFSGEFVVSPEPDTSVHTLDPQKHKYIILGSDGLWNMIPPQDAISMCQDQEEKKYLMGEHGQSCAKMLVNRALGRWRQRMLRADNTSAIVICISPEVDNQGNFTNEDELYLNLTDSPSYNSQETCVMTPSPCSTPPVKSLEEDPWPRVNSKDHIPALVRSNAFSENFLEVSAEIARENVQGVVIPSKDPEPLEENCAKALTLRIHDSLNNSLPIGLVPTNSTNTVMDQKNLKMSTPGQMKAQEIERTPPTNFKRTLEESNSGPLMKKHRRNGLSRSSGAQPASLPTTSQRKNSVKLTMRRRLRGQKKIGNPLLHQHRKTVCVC
# Method in brief: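 WIP1 (10 nM final) was preincubated 1 h at room temperature with compounds in Tris-HCl pH 7.5, 30 mM MgCl2, TCEP, EGTA, BSA; 2 uM VEPPL-pS-QETFS phosphopeptide was added for 5 min, quenched with formic acid, and dephosphorylated product quantified by RapidFire MS.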
# [2] = Primary qHTS for inhibitors of La Crosse Virus (LACV) - induced cell death in SH-SY5Y cells (AID 1508616);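 further: top concentration of the series differs between compounds; higher means more rescue of cells from virus-induced death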
# Method in brief: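 Protection against LACV-induced cell death is scored in SH-SY5Y cells exposed to compounds and virus (0.01 MOI) for 6 days. Data normalized to virus-infected DMSO wells and virus-free DMSO wells.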
# [3] = molecular target: Calcium and integrin-binding protein 1 (Homo sapiens) (UniProt Q99828); test: Primary qHTS for Identification of Calcium Integrin Binding Protein 1 (CIB1) Competitor (AID 1508620);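 further: GST tagged CIB1 binding a fluorescein labelled alphaIIb integrin peptide tracer; top concentration of the series differs between compounds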
# Calcium and integrin-binding protein 1 (Homo sapiens), sequence (Q99828 whole entry, looked up): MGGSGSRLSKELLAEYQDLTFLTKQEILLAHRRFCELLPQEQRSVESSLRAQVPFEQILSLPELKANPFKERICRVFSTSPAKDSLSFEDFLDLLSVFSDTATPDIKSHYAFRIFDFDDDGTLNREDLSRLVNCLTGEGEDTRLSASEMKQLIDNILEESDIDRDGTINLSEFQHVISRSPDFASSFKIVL
# Method in brief: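 Fluorescence polarization competition: CIB1-GST (1 uM final) preincubated with compound 15 min at room temperature, then FITC-labeled alphaIIb peptide (100 nM final) added for another 15 min. Polarization read at Ex 480/Em 540.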
# [4] = A High-Content qHTS Against Drug Library for the Identification of Small Molecules that Inhibit DYT1 Early Onset Primary Dystonia-Associated Cell Pathology (AID 1645839; calls by dose curve; further: series mostly up to about 46 µM)
# Method in brief: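 Readout: %pathology, the punctate EGFP-TorsinA distribution from imaging, as the primary channel and cell count as the toxicity counterscreen. HEK293 Flp-In cells expressing delE TorsinA were induced with tetracycline and treated with compound for 48 h.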
# [5] = molecular target: Cytochrome P450 2D6 (Homo sapiens) (UniProt P10635); test: Cytochrome P450 family 2 subfamily D member 6 (CYP2D6) small molecule antagonists: luciferase biochemical (cell-free) qHTS assay (AID 1645840; active means well fitted curve in the direction sought with a large enough effect in the repeat runs; an effect the other way counts as inactive or inconclusive; further: nearly all actives have a fitted effect of over 55% in size; further: potency means the concentration at half of the fitted maximal effect)
# Cytochrome P450 2D6 (Homo sapiens), sequence (P10635 whole entry, looked up): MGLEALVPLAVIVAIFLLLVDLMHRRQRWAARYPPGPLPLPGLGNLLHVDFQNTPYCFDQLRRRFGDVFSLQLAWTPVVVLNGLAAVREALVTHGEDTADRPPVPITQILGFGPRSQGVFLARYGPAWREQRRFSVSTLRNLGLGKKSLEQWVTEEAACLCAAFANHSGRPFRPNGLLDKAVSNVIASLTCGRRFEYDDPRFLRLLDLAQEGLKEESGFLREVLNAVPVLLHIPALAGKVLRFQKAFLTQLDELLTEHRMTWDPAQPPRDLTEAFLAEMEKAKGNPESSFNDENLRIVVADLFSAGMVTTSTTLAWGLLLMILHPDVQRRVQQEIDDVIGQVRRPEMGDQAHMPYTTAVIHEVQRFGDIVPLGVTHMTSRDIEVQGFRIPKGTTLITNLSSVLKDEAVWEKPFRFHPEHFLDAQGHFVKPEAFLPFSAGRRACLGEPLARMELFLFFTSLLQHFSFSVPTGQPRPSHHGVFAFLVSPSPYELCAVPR
# Method in brief: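 P450-Glo luminescent screen: recombinant CYP2D6 enzyme–proluciferin substrate mix preincubated with compound 10 min at room temperature, then NADPH regeneration added for 1 h at room temperature. Detection reagent added for 20 min; luciferin light read as relative luminescence units.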
# [6] = molecular target: Cytochrome P450 2C9 (Homo sapiens) (UniProt P11712); test: Cytochrome P450 family 2 subfamily C member 9 (CYP2C9) small molecule antagonists: luciferase biochemical (cell-free) qHTS assay (AID 1645842; active means well fitted curve in the direction sought with a large enough effect in the repeat runs; an effect the other way counts as inactive or inconclusive; further: nearly all actives have a fitted effect of over 55% in size; further: potency means the concentration at half of the fitted maximal effect)
# Cytochrome P450 2C9 (Homo sapiens), sequence (P11712 whole entry, looked up): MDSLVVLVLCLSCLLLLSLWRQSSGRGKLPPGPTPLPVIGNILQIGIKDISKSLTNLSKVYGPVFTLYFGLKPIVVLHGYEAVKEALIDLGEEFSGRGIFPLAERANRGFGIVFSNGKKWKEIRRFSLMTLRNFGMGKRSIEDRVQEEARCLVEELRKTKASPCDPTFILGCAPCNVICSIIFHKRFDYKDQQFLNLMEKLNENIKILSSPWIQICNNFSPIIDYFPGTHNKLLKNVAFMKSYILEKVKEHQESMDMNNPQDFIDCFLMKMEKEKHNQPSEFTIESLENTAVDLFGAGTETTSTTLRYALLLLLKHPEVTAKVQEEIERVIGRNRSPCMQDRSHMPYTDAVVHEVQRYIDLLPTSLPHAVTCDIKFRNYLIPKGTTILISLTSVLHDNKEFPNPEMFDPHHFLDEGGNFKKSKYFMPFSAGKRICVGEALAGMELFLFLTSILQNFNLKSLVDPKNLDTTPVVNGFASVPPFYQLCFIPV
# Method in brief: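 Luminescence, after 20 min with luciferin detection reagent, reflected CYP2C9 turnover during a 1 h NADPH-driven reaction at 37C. Enzyme-substrate mix contained 0.4% bovine serum albumin and was preincubated with compound 10 min at room temperature.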
# [7] = Primary qHTS for inhibitors of nuclear receptor binding SET domain protein 2 (NSD2) in an isogenic RCH-ACV NSD2 p.E1099K mutant (9B) (AID 1645876); further: nearly all actives have a fitted effect of over 70% in size; further: potency means the concentration at half of the fitted maximal effect
# [8] = Primary qHTS for inhibitors of nuclear receptor binding SET domain protein 2 (NSD2) in an RCH-ACV wild type WT cells (2C) (AID 1645877); further: nearly all actives have a fitted effect of over 70% in size; further: potency means the concentration at half of the fitted maximal effect
# [9] = Validation qHTS assay for inhibitors of Activation Induced Cytidine Deaminase (AID): UDG Counterscreen signal (AID 1347427); further: potency means the concentration at half of the fitted maximal effect
# Method in brief: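 Counterscreen read of UDG activity (2 U/mL, 4/3x) in the FRET deamination format with AID (1 uM, 4/3x), DJC20/DJC23 substrates (250 nM, 4x), 4 h at room temperature. NaOH stop, fluorescence at 560 ex/665 em.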
# [10] = molecular target: Single-stranded DNA cytosine deaminase (Homo sapiens) (UniProt Q9GZX7); test: Validation qHTS assay for inhibitors of Activation Induced Cytidine Deaminase (AID): AID signal (AID 1347429); further: potency means the concentration at half of the fitted maximal effect
# Single-stranded DNA cytosine deaminase (Homo sapiens), sequence (Q9GZX7 whole entry, looked up): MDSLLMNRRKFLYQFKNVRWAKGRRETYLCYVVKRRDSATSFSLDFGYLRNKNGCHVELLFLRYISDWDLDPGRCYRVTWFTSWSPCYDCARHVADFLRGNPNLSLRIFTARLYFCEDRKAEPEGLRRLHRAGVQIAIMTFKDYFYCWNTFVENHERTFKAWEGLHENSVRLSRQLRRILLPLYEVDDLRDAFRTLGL
# Method in brief: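 Fluorescence at 540 nm excitation and 590 nm emission reports ssDNA cytosine deamination by AID, with UDG in the same well. Compound-treated reactions ran 4 hr at room temperature with DJC20/DJC23 substrate, followed by 30 min NaOH treatment.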
# [11] = Primary qHTS for small molecule stabilizers of the endoplasmic reticulum resident proteome: Secreted ER Calcium Modulated Protein (SERCaMP) assay (AID 1508630)
# Method in brief: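 GLuc-SERCaMP-expressing SH-SY5Y cells, pretreated 16 h with compound, are challenged with thapsigargin to empty ER calcium stores; after 4 h, coelenterazine is added directly to the medium and luminescence is imaged.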
# [12] = molecular target: Protein phosphatase 1D (Homo sapiens) (UniProt O15297); test: Rhodamine-PBP qHTS Assay for Modulators of WT P53-Induced Phosphatase 1 (WIP1) (AID 1347425)
# Method in brief: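 Read-out: Rhodamine-PBP fluorescence (ex 525/em 598 nm) for released Pi, read each minute for 11 min after adding 10 uM VEPPL-pS-QETFS; signal taken as f1 minus pre-substrate f0. Enzyme 5 nM WIP1 with 1 hr room-temperature compound preincubation.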
# [13] = molecular target: Calcium and integrin-binding protein 1 (Homo sapiens) (UniProt Q99828); test: Validation qHTS for Identification of Calcium Integrin Binding protein 1 (CIB1) Competitor (AID 1508618)
# Method in brief: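 CIB1-GST (1 uM final) in 5 mM HEPES pH 7.4, 125 mM NaCl, 5 mM CaCl2, 0.01% Tween20 was preincubated 15 min at room temperature with compound (up to 114 uM), then FITC-alphaIIb peptide (100 nM) added for 15 min; fluorescence polarization read.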
# [14] = molecular target: Papain (Carica papaya) (UniProt P00784); test: Primary qHTS assay for inhibitors of the protease papain (AID 1645873);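 further: papain turnover of Z-FR-AMC read as the AMC fluorescence gain over 10 min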; further: potency means the concentration at half of the fitted maximal effect
# Papain (Carica papaya), sequence (P00784 whole entry, looked up): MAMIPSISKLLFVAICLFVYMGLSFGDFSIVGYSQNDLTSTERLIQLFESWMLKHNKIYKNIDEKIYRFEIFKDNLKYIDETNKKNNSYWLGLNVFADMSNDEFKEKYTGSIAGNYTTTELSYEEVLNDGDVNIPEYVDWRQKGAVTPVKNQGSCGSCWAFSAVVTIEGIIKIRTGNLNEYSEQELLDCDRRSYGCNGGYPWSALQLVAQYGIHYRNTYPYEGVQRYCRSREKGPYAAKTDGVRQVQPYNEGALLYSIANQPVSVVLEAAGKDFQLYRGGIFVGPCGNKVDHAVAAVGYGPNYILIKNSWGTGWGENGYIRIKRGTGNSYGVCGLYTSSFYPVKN
# [15] = molecular target: Calcium and integrin-binding protein 1 (Homo sapiens) (UniProt Q99828); test: Confirmatory qHTS for Identification of Calcium Integrin Binding Protein 1 (CIB1) Competitor (AID 1508617); further: potency means the concentration at half of the fitted maximal effect; nearly all actives have a fitted effect of over 65% in size
# Method in brief: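 Fluorescence polarization competition: CIB1-GST (1 uM final) in 5 mM HEPES pH 7.4, 125 mM NaCl, 5 mM CaCl2, 0.01% Tween20 preincubated 15 min RT with compound (up to 114 uM), then FITC-alphaIIb peptide (100 nM) added, 15 min RT.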
# [16] = molecular target: Cytochrome P450 3A4 (Homo sapiens) (UniProt P08684); test: Cytochrome P450 family 3 subfamily A member 4 (CYP3A4) small molecule antagonists: luciferase qHTS assay (AID 1645841; active means well fitted curve in the direction sought with a large enough effect in the repeat runs; an effect the other way counts as inactive or inconclusive; further: nearly all actives have a fitted effect of over 45% in size)
# Cytochrome P450 3A4 (Homo sapiens), sequence (P08684 whole entry, looked up): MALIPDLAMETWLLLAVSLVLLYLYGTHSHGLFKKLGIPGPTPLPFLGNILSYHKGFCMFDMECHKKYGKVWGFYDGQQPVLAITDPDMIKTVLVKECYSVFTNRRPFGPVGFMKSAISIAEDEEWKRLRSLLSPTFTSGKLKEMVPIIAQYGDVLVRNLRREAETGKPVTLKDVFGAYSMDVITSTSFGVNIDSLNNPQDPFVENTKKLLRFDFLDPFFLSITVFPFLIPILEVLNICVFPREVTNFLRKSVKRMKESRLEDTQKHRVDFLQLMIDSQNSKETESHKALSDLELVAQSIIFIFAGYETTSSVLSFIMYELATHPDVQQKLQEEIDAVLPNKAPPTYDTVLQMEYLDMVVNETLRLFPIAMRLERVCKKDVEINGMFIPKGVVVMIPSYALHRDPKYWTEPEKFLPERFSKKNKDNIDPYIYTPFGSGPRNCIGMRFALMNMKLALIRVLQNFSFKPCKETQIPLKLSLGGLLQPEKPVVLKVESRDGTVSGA
# Method in brief: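 P450-Glo CYP3A4 enzyme with proluciferin substrate was preincubated with DMSO-dissolved compounds for 10 min at room temperature. NADPH regeneration solution started a 1 h reaction. Detection reagent stopped it, and luminescence was read after 20 min.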
# [17] = molecular target: N-terminal Xaa-Pro-Lys N-methyltransferase 1 (Homo sapiens) (UniProt Q9BV86); test: Confirmatory qHTS for Inhibitors of N-terminal methyltransferase 1 (NTMT1): MTaseGlo Assay (AID 1645874); conditions: NTMT1 enzyme, MTase-Glo SAH luminescence; further: potency means the concentration at half of the fitted maximal effect; nearly all actives have a fitted effect of over 65% in size
# N-terminal Xaa-Pro-Lys N-methyltransferase 1 (Homo sapiens), sequence (Q9BV86 whole entry, looked up): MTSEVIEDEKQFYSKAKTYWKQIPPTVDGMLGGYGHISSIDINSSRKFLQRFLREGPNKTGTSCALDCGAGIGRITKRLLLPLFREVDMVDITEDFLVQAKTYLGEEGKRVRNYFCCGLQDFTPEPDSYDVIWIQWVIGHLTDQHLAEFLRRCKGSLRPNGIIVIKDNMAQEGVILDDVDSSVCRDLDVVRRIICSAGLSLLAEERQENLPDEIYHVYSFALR
# Method in brief: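 Luminescent MTase-Glo read-out of SAH. 125 nM NTMT1, 100 uM SAM, 1 uM SPKRIA substrate, 30 min RT reaction after 15 min compound preincubation. Normalized to no-enzyme and DMSO controls; Hill fit.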
smiles,measurement,setting,value
Cc1ncc(COP(=O)(O)O)c(C=O)c1O,outcome,[1],inactive
same,outcome,[2],inactive
same,outcome,[3],inactive
same,Potency,[4],inactive
same,Potency,[5],inactive
same,Potency,[6],inactive
same,Potency,[7],inactive
same,Potency,[8],inactive
COc1ccc(Cl)cc1C(=O)NCCc1ccc(S(=O)(=O)NC(=O)NC2CCCCC2)cc1,Potency,[9],inactive
same,Potency,[10],inactive
same,outcome,[2],inactive
same,outcome,[3],inactive
same,Potency,[11],inactive
same,Potency,[4],inactive
same,Potency,[7],inactive
CCCCCCCCCCCCOS(=O)(=O)O,outcome,[1],inactive
same,outcome,[12],inactive
same,outcome,[2],inactive
same,Potency,[4],inactive
same,Potency,[7],inactive
same,Potency,[8],inactive
N=c1c[n+](N2CCOCC2)[n-]o1,Potency,[9],inactive
same,Potency,[10],inactive
same,outcome,[2],inactive
same,outcome,[13],inactive
same,Potency,[11],inactive
same,Potency,[14],inactive
Cc1c(Cl)cccc1Nc1ccccc1C(=O)O,outcome,[2],inactive
same,outcome,[3],inactive
same,Potency,[11],inactive
same,Potency,[5],inactive
CC(C)NC[C@H](O)c1ccc(O)c(O)c1,Potency,[9],inactive
same,Potency,[10],inactive
same,outcome,[2],inactive
same,outcome,[13],inactive
same,Potency,[11],inactive
same,Potency,[14],1.12 µM (active) and inactive
O=C(O)Cc1sc(-c2ccccc2)nc1-c1ccc(Cl)cc1,outcome,[1],inactive
same,outcome,[12],inactive
same,outcome,[2],inactive
same,Potency,[11],inactive
same,Potency,[4],inactive
same,Potency,[5],inactive
same,Potency,[6],4.9 µM (active)
same,Potency,[7],inactive
same,Potency,[8],inactive
CN1[C@@H]2CC(OC(=O)[C@H](CO)c3ccccc3)C[C@H]1[C@@H]1O[C@@H]12 (stereo not given in full),outcome,[1],inactive
same,outcome,[12],inactive
same,outcome,[2],inactive
same,Potency,[4],inactive
C=Cc1c(C)c2cc3[nH]c(cc4nc(cc5nc(cc1[nH]2)C(C)=C5CCC(=O)O)C(CCC(=O)O)=C4C)c(C)c3C=C,outcome,[12],inactive
same,Potency,[9],inactive
same,Potency,[10],inactive
same,outcome,[2],inactive
same,Potency,[15],25.1 µM (active)
same,Potency,[11],inactive
same,Potency,[4],inactive
same,Potency,[5],inactive
same,outcome,[16],inactive
same,Potency,[6],inactive
same,Potency,[14],inactive
same,Potency,[17],34.5 µM (active)
Cc1cc(N)c2ccccc2[n+]1CCCCCCCCCC[n+]1c(C)cc(N)c2ccccc21,Potency,[9],89.1 µM (active)
same,Potency,[10],50.1 µM (active)
same,outcome,[2],inactive
same,outcome,[13],inactive
same,outcome,[3],inactive
same,Potency,[11],inactive
same,Potency,[5],5.35 µM (active)
same,Potency,[6],inactive
same,Potency,[14],15.8 µM (active)
same,Potency,[7],2.9 µM (active)
same,Potency,[8],3.25 µM (active)
CCN(CC)CCNC(=O)c1c(C)[nH]c(/C=C2\C(=O)Nc3ccc(F)cc32)c1C,outcome,[1],inactive
same,outcome,[2],inactive
same,outcome,[13],inactive
same,outcome,[3],inactive
same,Potency,[6],inactive
same,Potency,[17],30.8 µM (active)
same,Potency,[7],3.76 µM (active) and 3.32 µM (active)
same,Potency,[8],2.99 µM (active) and 3.72 µM (active)
Oc1cccc(O)c1,outcome,[1],inactive
same,outcome,[12],inactive
same,outcome,[2],inactive
same,Potency,[11],inactive
same,Potency,[4],inactive
same,Potency,[5],inactive
same,Potency,[6],inactive
same,Potency,[7],inactive
same,Potency,[8],inactive
